# Data: PubChem BioAssay (NCATS)
# Values without a mark were called inactive. Records with an inconclusive call do not appear. Calls of active or inactive are those of the source. Unless noted, calls come from the whole dose curve; as a rule, active = well fitted curve in either direction with a large enough effect (not every such curve was filed as active); inconclusive = small, poorly fitted or top-dose-only effect, or another doubt; inactive = flat fitted curve, though single readings scatter.
# Experiments:
# [1] = AP1 Signaling Pathway (AID 357); conditions: ME-180 AP-1-bla reporter, EGF-induced, beta-lactamase ratio, 5 h; at 17.2 µM (top of the series) unless noted; note: % is set by controls: 0 for no effect and ±100 for the full control effect
# Procedure, shortened: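 AP-1-bla ME-180 cells with beta-lactamase reporter under AP-1 response element, stimulated with EC50 EGF; compounds titrated, 5 hours at 37 degrees Celsius. CCF4 read at 460/530 nm ratio; positive and negative modulators judged by AC50.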
# [2] = NFAT Signaling Pathway (AID 444); conditions: Jurkat NFAT-bla M1, carbachol, beta-lactamase ratio, 5 h; at 17.2 µM (top of the series) unless noted;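 note: carbachol stimulus at about its EC50 of 1 µM final; % is set by controls: 0 for no effect and ±100 for the full control effect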
# Procedure, shortened: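 Read-out: CCF4 FRET ratio (460 nm/530 nm) after 1 h RT dye loading, used for %activity and AC50 from titration series. Cells: Jurkat NFAT-β-lactamase/M1 line, treated with compound plus 1 uM carbachol for 5 h, 37 °C.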
# [3] = Stat Signaling Pathway (AID 446); conditions: ME-180 SIE beta-lactamase reporter, IL-6 stimulated, 5 h; at 17.2 µM (top of the series) unless noted;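 note: ME-180 cervical cancer cells given 40 pM IL-6 alongside compound; SIE-controlled beta-lactamase reporter measured as 460/530 nm FRET emission ratio; % is set by controls: 0 for no effect and ±100 for the full control effect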
# Procedure, shortened: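 Reporter line: ME-180 cervical carcinoma, SIE-beta-lactamase. Treatment: compound with 40 pM IL-6, 5 hrs, 37 C, in low-serum OPTI-MEM with 10 mM HEPES pH 7.3. Detection: 460/530 nm fluorescence.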
# [4] = biological target: Glucocorticoid receptor (Homo sapiens) (UniProt P04150); experiment: GR-GFP Redistribution (AID 450;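 active = compounds whose dose series gives a full or clear partial fitted curve of increased nuclear translocation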; note: potency is the fitted concentration of half-maximal effect)
# Chain of Glucocorticoid receptor (Homo sapiens) (P04150 whole entry, looked up): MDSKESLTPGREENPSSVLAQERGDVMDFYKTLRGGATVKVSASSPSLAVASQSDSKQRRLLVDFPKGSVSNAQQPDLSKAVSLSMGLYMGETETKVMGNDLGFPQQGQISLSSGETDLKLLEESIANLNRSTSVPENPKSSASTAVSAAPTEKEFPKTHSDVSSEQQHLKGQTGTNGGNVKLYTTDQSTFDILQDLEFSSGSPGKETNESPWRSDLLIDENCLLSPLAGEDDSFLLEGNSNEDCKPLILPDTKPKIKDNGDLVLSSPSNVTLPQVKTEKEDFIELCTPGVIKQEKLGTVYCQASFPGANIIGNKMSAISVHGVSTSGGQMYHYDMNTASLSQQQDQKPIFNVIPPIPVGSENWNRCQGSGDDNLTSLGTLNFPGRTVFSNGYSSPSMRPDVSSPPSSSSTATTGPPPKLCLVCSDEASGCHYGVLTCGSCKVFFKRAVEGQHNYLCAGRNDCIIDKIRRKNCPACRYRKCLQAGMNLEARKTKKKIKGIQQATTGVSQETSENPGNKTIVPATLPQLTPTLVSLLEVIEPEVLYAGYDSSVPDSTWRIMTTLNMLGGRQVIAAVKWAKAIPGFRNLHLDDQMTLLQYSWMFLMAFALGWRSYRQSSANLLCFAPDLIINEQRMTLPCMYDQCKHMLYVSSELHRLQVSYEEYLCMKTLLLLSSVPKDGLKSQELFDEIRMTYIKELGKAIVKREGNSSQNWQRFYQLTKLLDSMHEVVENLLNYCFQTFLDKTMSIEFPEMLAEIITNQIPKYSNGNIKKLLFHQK
SMILES,"activity change, negative = inhibition [1] [%]","activity change, negative = inhibition [2]","activity, negative = inhibition [3] [%]",Potency [4] [µM]
CCOc1cccc(C2C(C#N)=C(N)Oc3cc(C)oc(=O)c32)c1OCC (centres undefined),-17.6,9.73%,-12.7,> 20.6
CCc1ccc(NC(=O)CSC2=C(C#N)C(c3ccco3)C3=C(CCCC3=O)N2)cc1 (centres undefined),-12.8,-17.6%,-16.5,> 20.6
COc1cccc(-c2nnc3sc(-c4ccco4)nn23)c1,-6.59,7.27%,-1.01,> 20.6
Clc1ccc(-n2ncc3c(NCCCn4ccnc4)ncnc32)cc1,-4.22,-6.43%,-0.823,> 20.6
N/C(CCN1CCCCC1)=N/O,8.61,-6.23%,2.5,> 20.6
CCN(CC)C(=O)CSC1=C(C#N)C(c2cccs2)C=C(C)N1 (centres undefined),-28.4,-9.19%,6.46,> 20.6
COc1cc(C(=O)Nc2nccs2)cc(OC)c1OC,12.8,-2.54%,-9.15,> 20.6
COC(=O)c1n[nH]c2ccccc12,9.29,15.6%,-6.08,> 20.6
COc1ccc(CN(C)CCc2ccccn2)c(OC)c1OC,-14.2,-17.4%,11.1,> 20.6
CCOCCN(C(=O)COC)c1cccc(OC)c1,20.2,2.78%,6.59,> 20.6
COCc1cc(=O)[nH]c(Nc2nc3ccccc3o2)n1,20.9,-12.8%,1.07,> 20.6
CC(C)NCc1c(O)c(Br)cc2oc3c(c12)CCCC3,28.5,0.46%,5.85,> 20.6
Cc1cc(C)c(NC(=O)OCCN2CCOCC2)c(C)c1,4.21,-5.81%,5.25,> 20.6
O=c1[nH]cnc2c1cnn2Cc1ccccc1,2.81,-7.78%,6.19,> 20.6
COc1ccc(-c2nnc3sc(COc4ccccc4)nn23)cc1,-22.1,-15.2%,-8.06,> 20.6
CCC(=O)Nc1ccc(-c2nnc(SCC(=O)NCC3CCCO3)n2C)cc1 (centres undefined),-2.29,-1.98%,1.52,> 20.6
N#C/C(C(=O)N1CCCCC1)=C1\Nc2ccccc2S1,-15,11.9%,-10.3,> 20.6
COc1cccc(C2C(C(=O)c3cccs3)=C(O)C(=O)N2c2cc(C)on2)c1 (centres undefined),-6.29,16.2%,-7.97,> 20.6
CN(C)c1nc2n(c(=O)n1)C(C#N)CS2 (centres undefined),-5.05,3.5%,5.84,> 20.6
O=C(c1coc(=O)c(Br)c1)N1CCCc2ccccc21,11.9,0.236%,8.49,> 20.6
COC(=O)/C=c1/s/c(=C(/C#N)C(=O)N2CCCCC2)n(-c2ccccc2)c1=O,26,-25.6%,-5.91,> 20.6
Cc1cc(=O)[nH]c(COc2ccccc2)n1,3.59,-7.86%,-2.52,> 20.6
CC1CCN(c2ncnc3c2cnn3Cc2ccc(Cl)cc2)CC1,-26,-2.2%,-11.4,> 20.6
CCOC(=O)Cn1c(SC)nc2sc3c(c2c1=O)CC(C)(C)OC3,3.62,10.2%,-3.19,> 20.6
CCSc1nnc(N(CCC(=O)O)CCC(=O)O)s1,2.21,5.3%,-4.16,> 20.6
CN1CCN(CCCCC(=O)c2ccccc2)CC1,16.6,-15.1%,9.37,> 20.6

SMILES,"activity change, negative = inhibition [1] [%]","activity change, negative = inhibition [2]","activity, negative = inhibition [3] [%]",Potency [4] [µM]
O=C1CC(NCc2ccncc2)C(=O)N1c1ccc(Cl)cc1 (centres undefined),-15.8,13.2%,-1.32,> 20.6
Cn1c(=O)c2c3c(sc2n2c(SCC(N)=O)nnc12)CC(C(C)(C)C)CC3 (centres undefined),-9.72,19.6%,14,> 20.6
CC(=O)N(Cc1ccccc1)c1ccc(C(=O)O)cc1,1.39,-12.1%,13.1,> 20.6
CC(C)CN1C(=O)c2ccc(C(=O)Nc3ccccn3)cc2C1=O,-5.2,27.9%,4.97,> 20.6
CC1(C(=O)CSc2nc3ccccc3s2)CCC(=O)O1 (centres undefined),-6.34,1.72%,4.74,> 20.6
N#CC1(c2ccccc2)CCC(=NO)CC1 (centres undefined),-5.72,8.2%,11.5,> 20.6
CCOC(=O)c1c(C)oc2ccc(OCC(=O)C(C)(C)C)cc12,-23.5,2.59%,-10.1,> 20.6
CN(C)CC(O)COc1ccc(C(C)(C)c2ccc(OCC(O)CN(C)C)cc2)cc1 (centres undefined),-0.00757,1.57%,-4.4,> 20.6
Cc1cc(C)c2c(N)c(C(=O)c3ccccc3)oc2n1,1.21,3.96%,-8.9,> 20.6
CCC(NC(=O)Nc1nnc(C(F)(F)F)s1)(C(F)(F)F)C(F)(F)F,18.4,-115% (active),-38.4,> 20.6
CC(=O)NCC(=O)OCN1C(=O)c2ccccc2C1=O,10.5,-1.05%,0.512,> 20.6
CCc1nc(NCCN2CCOCC2)c(C#N)c2c1CCCC2,-11.1,-20.4%,6.43,> 20.6
Cc1nc(NCCO)c(C#N)c2c1COC(C)(C)C2,-5.08,2.21%,4.18,> 20.6
c1ccc(-c2nn3c(C4CCCCC4)nnc3s2)cc1,-19.5,-5.79%,18.2,> 20.6
Cn1c(=O)c2c3c(sc2n2c(SCC(=O)c4ccccc4)nnc12)COC(C)(C)C3,5.44,-28.1%,4.51,> 20.6
COC(=O)C(NC(=O)c1ccco1)(Nc1ccc(Br)cn1)C(F)(F)F (centres undefined),-10.6,-10.8%,-13,> 20.6
COc1ccc(C2CC(C(F)(F)F)n3ncc(C(=O)NCC4CCCO4)c3N2)cc1OC (centres undefined),-0.991,3.91%,-0.435,> 20.6
COc1ccc(OC)c(C2/C(=C(/O)c3ccccc3)C(=O)C(=O)N2Cc2ccco2)c1 (centres undefined),-4.43,6%,-9.05,> 20.6
O=C(c1ccc(=O)oc1)N1CCN(c2ccc(F)cc2)CC1,2.08,-11.6%,-4.16,> 20.6
Cc1c(NC(=O)c2ccc(=O)oc2)c(=O)n(-c2ccccc2)n1C,10.3,-22.5%,2.43,> 20.6
CCOC(=O)CC(=O)CSc1[nH]c(=O)cc(C)c1C#N,8.86,2.85%,13.5,> 20.6
Cn1c(=NCC(O)COc2ccccc2)sc2ccccc21 (centres undefined),-7.25,-13.4%,8.49,> 20.6
Cn1c(NCc2ccccc2)nc2c1c(=O)n(Cc1ccccc1)c(=O)n2C,-27.4,-0.651%,-21.1,> 20.6
CC(Sc1ccc2ccccc2n1)C(=O)O (centres undefined),14.7,9.86%,5.88,> 20.6
O=C1CCC(=O)N1CN(Cc1ccco1)CN1C(=O)CCC1=O,7.15,5.38%,0.484,> 20.6
